Platelet DG rel: platelet dense granule release activity; human platelet-rich plasma, SFLLRN dense granule ATP release, luminescence; inhibition, %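 (compounds screened at 7.5 µM in platelet-rich plasma)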; 300,000 tested, 0.22% active;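 active = mean replicate score, as percent of positive control, at or above 50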
AHR activator: activates the human aryl hydrocarbon receptor | activation, % at 5 µM | P35869 | 320,000 tested, 2.5% active | AHR-responsive luciferase reporter cells, luminescence; in the data active = activation above about 47%
Target sequence (P35869 whole entry, looked up): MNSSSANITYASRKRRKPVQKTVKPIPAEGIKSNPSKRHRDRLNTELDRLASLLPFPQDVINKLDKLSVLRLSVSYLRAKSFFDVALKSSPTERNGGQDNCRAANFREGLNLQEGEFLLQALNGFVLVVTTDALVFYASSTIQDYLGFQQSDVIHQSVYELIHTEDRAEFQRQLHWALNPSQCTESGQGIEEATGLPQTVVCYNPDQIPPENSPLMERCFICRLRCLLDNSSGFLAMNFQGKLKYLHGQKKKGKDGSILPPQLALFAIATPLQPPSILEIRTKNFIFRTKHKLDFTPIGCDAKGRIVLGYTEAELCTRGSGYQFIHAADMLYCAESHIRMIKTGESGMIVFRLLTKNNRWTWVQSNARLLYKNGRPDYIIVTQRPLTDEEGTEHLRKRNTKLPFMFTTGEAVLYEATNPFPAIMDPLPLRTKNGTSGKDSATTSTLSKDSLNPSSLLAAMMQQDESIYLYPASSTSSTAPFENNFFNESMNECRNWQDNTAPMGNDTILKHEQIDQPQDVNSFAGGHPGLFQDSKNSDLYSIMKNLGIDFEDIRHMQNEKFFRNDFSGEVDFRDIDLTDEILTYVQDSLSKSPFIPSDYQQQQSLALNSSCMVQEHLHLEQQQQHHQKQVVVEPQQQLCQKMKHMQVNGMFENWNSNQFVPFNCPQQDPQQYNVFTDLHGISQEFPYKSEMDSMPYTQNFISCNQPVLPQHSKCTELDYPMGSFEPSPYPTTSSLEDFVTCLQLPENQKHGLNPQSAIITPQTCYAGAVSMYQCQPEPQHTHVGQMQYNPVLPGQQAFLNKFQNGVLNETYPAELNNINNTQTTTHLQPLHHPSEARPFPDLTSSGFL
p-CIP stab down: p/CIP protein destabilization. decrease of EGFP signal, % at 10 µM. 290,000 tested, 0.01% active. F442A p/CIP-EGFP cells, EGFP fluorescence, 16 h. Q05BA5;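 active = EGFP signal decrease of at least 30% at 10 µM or well 3 SD below plate mean, unless failing retest; inactive = the rest, including hits failing retest or dose response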
HIF activator: HIF pathway transcriptional activation | activation, % at 7.5 µM (by protocol) | U2OS HRE-luciferase reporter, luminescence; normalized: DMSO 0%, desferrioxamine 100% | 300,000 tested, 0.32% active | AID 1910;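 active = mean activation of at least 10% of the iron chelator positive control signal, with at least half of replicates also reaching 10%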
PolyA inh: yeast polyadenylation inhibition. S. cerevisiae SKY197-pL101 polyadenylation reporter, beta-gal luminescence; efflux-impaired pdr1/pdr3 knockout yeast; score 100 = 6 SD above DMSO. activity score, % at 12 µM. 300,000 tested, 0.02% active. AID 1875;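 active = lowest replicate activity score at least 50, where 100 means six control SD above control mean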;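 note: yeast exposed to compound for 9 h at 30 °C; higher score means more reporter readthrough which indicates perturbed polyadenylation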
Hits are given with their value; . = inactive; ? = inconclusive; / = no result shown. A selection: hits, their analogues and other compounds. The true share with any hit is near 2.8%.

SMILES	Platelet DG rel	AHR activator	p-CIP stab down	HIF activator	PolyA inh
Fc1ccccc1Nc1nc(NCc2ccco2)nc(N2CCOCC2)n1	.	54	.	.	.
CN(C)CCCN1C(=O)c2cc3ccccc3cc2C1=O	.	.	.	.	.
COc1ccc(-c2cc3cc(OC)c(OC)cc3c(C)n2)cc1	.	82	.	.	.
Fc1ccccc1-c1nc(-c2ccncc2)no1	.	.	.	.	.
O=c1[nH]c(=S)n(-c2cccc(Cl)c2)c(O)c1/C=N/N1CCOCC1	.	.	.	.	.
COc1ccc(-c2cc(OC)c3ccccc3n2)cc1	.	60	.	/	.
O=C(CSCC(=O)N1CCOCC1)Nc1nc(-c2ccc3c(c2)OCO3)cs1	.	50	.	.	.
COc1ccccc1C(=O)N/N=C/c1ccc2c(c1)OCO2	.	50	.	.	.
O=C(Cn1cnc2c(cnn2-c2ccc(F)cc2)c1=O)OCc1ccccc1	53	.	.	.	.
Cc1cc(C)cc(N=c2c([N+](=O)[O-])nn(-c3cccc(Cl)c3)n2O)c1	.	69	.	.	.
Cc1ccc(C2(O)CN(c3ccccc3C)C3=[N+]2CCS3)cc1 (centres undefined)	.	.	.	12	.
Cc1ccc(NC(=O)c2ccc(Cl)nc2)cc1	.	.	.	.	.
Oc1ccc(/C=N/NC(=S)Nc2cccnc2)c(O)c1	.	60.1	.	.	.
Cc1ccccc1N1CC(O)(c2ccccc2)[N+]2=C1SCC2 (centres undefined)	.	.	.	.	.
COc1ccccc1C(=O)NCC(=O)Nc1ccc2c(c1)CCC2	/	70	/	/	/
Cc1ccc(CSc2ccc3nnc(-c4cccnc4)n3n2)cc1	.	71	.	.	.
NC1=NC(=Nc2ccc(Cl)cc2)c2ccccc21	.	56.4	.	.	.
CCc1nc(Nc2ccc3c(c2)OCCO3)c2oc3ccccc3c2n1	.	63	.	.	.
Cn1nccc1C(=O)N/N=C/c1c(O)ccc2ccccc12	.	.	.	101	.
Cc1ccnc(NC(=O)C2CC(=O)N(Cc3ccccc3)C2)c1 (centres undefined)	.	.	/	.	.
COc1ccc(-c2cc(C(=O)Nc3cccnc3)c3ccccc3n2)cc1OC	.	67	.	.	.
Nc1c(C(=O)c2ccc(Cl)cc2)sc2nc3c(cc12)CCC3	.	53	.	.	.
C=CCOc1c(Br)cc(CNn2nnnc2N)cc1OCC	.	.	.	.	.
CN(C)/C=N/c1nc(-c2ccc3ccccc3c2)cs1	.	.	.	.	.
NC(=S)N/N=C/c1ccc(-c2ccc(Cl)c(Cl)c2)o1	.	48	.	.	.
SMILES	Platelet DG rel	AHR activator	p-CIP stab down	HIF activator	PolyA inh
CC(C)c1ccc(N(C(=O)c2snc(C(N)=O)c2N)C(C(=O)NC2CCCC2)c2ccncc2)cc1 (centres undefined)	.	.	.	44	.
C=CCNc1nc(C)c(CNc2c(C)cc(C)cc2C)nc1C#N	.	.	.	.	.
COc1ccc(OC)c2sc(NC(=O)CCSc3ccccc3)nc12	.	58.9	.	.	.
NC(=S)N/N=C/c1ccc(-c2ccc(SC(F)F)cc2)o1	.	53	.	.	.
CC(C)(C)c1ccccc1NC(=O)c1cc(-c2ccncc2)nc2ccccc12	/	52	/	/	/
COc1cccc(OC)c1C(=O)Nc1sc2c(c1C#N)CCC2	.	53.9	.	.	.
O=C1Nc2ccc(Br)cc2/C1=C/C(=O)c1ccc2c(c1)OCO2	.	69.9	.	.	.
CCOc1ccc(NC(=O)c2cc([N+](=O)[O-])ccc2N2CCOCC2)cc1	.	74	/	.	.
N/C(=N\OC(=O)c1ccc(Br)o1)c1cccnc1	.	53	.	.	.
C[C@H](NC(=O)N1CCn2c1nc1ccccc12)C(=O)NCc1ccc2c(c1)OCO2	.	.	.	.	.
CC(=O)c1c(C)[nH]c(C(=O)Nc2ccc(Cl)cc2)c1C	.	.	.	.	.
CCOc1ccc2nc(NC(=O)CCn3cccc3)sc2c1	.	59	.	.	.
O=S(=O)(CCN(CCS(=O)(=O)C(F)(F)F)CC1CCCO1)C(F)(F)F (centres undefined)	.	.	.	.	.
O=C1CN(C(=O)c2ccc(Br)o2)C(c2ccccc2)c2cc(Br)ccc2N1 (centres undefined)	.	70.5	.	.	.
CCOc1ccc2oc(C(=O)NC(C)(C)CC)c(C)c2c1	.	.	.	.	/
COc1cc2cnc(-c3ccsc3)c(-c3ccc(F)cc3)c2cc1OC	/	.	/	/	/
CCOC(=O)C1(C)NC(c2cc(OC)c(OC)c(OC)c2)C2C(=O)N(CC)C(=O)C21 (centres undefined)	.	71	.	.	.
COC(=O)[C@H](CCSC)NC(=O)c1cccnc1SC	.	.	.	633	.
c1ccc2c(Nc3nnc(-c4ccncc4)s3)cccc2c1	.	62.8	.	.	.
Nc1ccc(-c2nc3ccccc3o2)cc1	.	.	.	.	.
CCCCCCn1c(CN2CCN(C(=O)OCC)CC2)nc2c1c(=O)n(C)c(=O)n2C	.	.	/	.	.
c1ccc2c(Nc3nc(N4CCOCC4)c4ccccc4n3)cccc2c1	.	71	.	.	.
CCOC(=O)C1=C(Nc2ccc(OC)cc2)OCC1=O	.	.	.	.	.
O=C(O)CCn1c(-c2ccccn2)nc2ccccc21	.	.	.	.	.
CCNc1nc(NCC)n2c(SC(C(=O)Nc3cc(C)ccc3OC)c3ccccc3)nnc2n1 (centres undefined)	.	.	.	.	.
SMILES	Platelet DG rel	AHR activator	p-CIP stab down	HIF activator	PolyA inh
CCN(CC)C(=O)CSCc1cnn(-c2ccccc2)c1-n1cccc1	.	.	.	.	.
C/C(=N\Nc1ccc2nncn2n1)c1ccccn1	.	.	.	128.7	.
S=C(Nc1ccc(Cl)cc1Cl)NC1CCCCC1	.	.	.	.	.
Cc1csc2nc(O)c(C(=O)NC3CCCCC3)c(=O)n12	.	.	/	.	?
O=C(NCCCn1ccnc1)c1ccc(-c2ccccc2)cc1	.	.	.	.	.
Fc1ccc(Nc2nc(N3CCOCC3)c3ccccc3n2)cc1	.	.	.	.	.
Cc1ccc(N2C(=O)c3ccc(N)cc3C2=O)cc1	.	51	.	.	.
COc1cccc(C(=O)Nc2nc(-c3ccc4c(c3)OCO4)cs2)c1	.	68	.	.	.
O=C(Nc1ccsc1C(=O)NC1CC1)c1ccccc1	.	58.6	.	.	.
COc1ccc(NCc2ccsc2)cc1	.	.	.	.	.
COc1cc(OC)cc(C(=O)NC2CC3CCC(C2)N3C)c1 (centres undefined)	/	.	/	/	/
Cc1cccc(NC(=O)c2ccc3nccnc3c2)n1	.	48	.	.	.
CCC/C(O)=C1\C(=O)CC(C)(C)CC1=NCc1ccccc1	.	.	.	77	.
O=C(CCNS(=O)(=O)c1ccccc1F)OCc1ccccc1Cl	/	.	/	/	/
